# A number with no mark means an inactive call.
# Tested on: Vero E6 infected with SARS-CoV-2
# Experiment: inhibition of SARS-CoV-2 cytopathic effect; higher = more antiviral protection, active = above 15
# Conditions: 48 h
Structure (SMILES),inhibition of SARS-CoV-2 cytopathic effect (1 nM),inhibition of SARS-CoV-2 cytopathic effect (8.33 nM),inhibition of SARS-CoV-2 cytopathic effect (100 nM),inhibition of SARS-CoV-2 cytopathic effect (833.33 nM),inhibition of SARS-CoV-2 cytopathic effect (10000 nM)
CC(C)(c1ccc(O)cc1)c1ccc(O)cc1 [bisphenol-A],3.73%,8.2%,2.75%,1.31%,4%
C[C@H](NC(=O)CNC(=O)c1cccc(Cl)c1)c1ccccc1,-3.1%,0.31%,-4.2%,-1.91%,0.27%
COc1ccc2cc(C(C)C(=O)Oc3ccc(C(N)=S)cc3)ccc2c1 (stereo not given),-0.75%,0.03%,-0.37%,0.55%,4.55%
COc1cc2c(Nc3ccc(NC(=O)c4ccccc4)cc3)ncnc2cc1OCCCN1CCOCC1,-0.39%,0.92%,-0.95%,0.98%,0.98%
CCCC(=O)N1CCCN(c2nc(N)c3cc(OC)c(OC)cc3n2)CC1 [bunazosin],-0.32%,-1.38%,1.21%,0.02%,0.07%
CCCC(C)(COC(N)=O)COC(=O)NC(C)C (stereo not given),1.17%,2.25%,2.38%,4.43%,0.83%
O=C(/C=C/N1C[C@H]2C[C@@H]1CN2c1ccccn1)c1ccccc1O,-0.57%,-1.55%,-0.95%,-5.12%,-2.56%
CC(CN(C)C)CN1c2ccccc2CCc2ccccc21 (stereo not given) [trimipramine],-3.96%,-0.87%,-0.5%,-2.02%,-3.88%
COc1ccccc1Oc1c(NS(=O)(=O)c2ccc(C)cn2)nc(-c2ccncc2)nc1OC,1.47%,2.09%,1.19%,2.9%,-4.64%
CCC(=O)O[C@]1(C(=O)CCl)[C@@H](C)C[C@H]2[C@@H]3C[C@H](F)C4=CC(=O)C=C[C@]4(C)[C@@]3(F)[C@@H](O)C[C@@]21C [halobetasol-propionate],-3.17%,-1.89%,-2.65%,1.32%,4.68%
Cc1[nH]c(/C=C2\C(=O)Nc3ccc(S(=O)(=O)N(C)c4cccc(Cl)c4)cc32)c(C)c1C(=O)N1CCN(C)CC1,2.2%,0.76%,-0.49%,0.96%,-1.88%
NC[C@H]1O[C@H](O[C@H]2[C@H](O[C@@H]3O[C@H](CO)[C@@H](O)[C@H]3O)[C@@H](O)[C@H](N)C[C@@H]2N)[C@H](N)[C@@H](O)[C@@H]1O [ribostamycin-sulfate],2.02%,-0.235%,-0.77%,-1.25%,-0.88%
NS(=O)(=O)c1cccc2c1c([N+](=O)[O-])cc1nc(O)c(O)nc12,2.79%,2.79%,2.47%,1.7%,-1.01%
NC(=O)NCCN1CCN(c2cccc(C(F)(F)F)c2)CC1 [fluprazine],1.46%,1.13%,-1.67%,-1.94%,-2.06%
O=C(O)c1ccc(S(=O)(=O)N(Cl)Cl)cc1 [halazone],-0.04%,2.43%,-0.73%,-4.46%,-0.76%
O=C(Nc1nc(-c2cc(Cl)cs2)c(N2CCN(C3CCCCC3)CC2)s1)c1cnc(N2CCC(C(=O)O)CC2)c(Cl)c1 [avatrombopag],2.06%,0.14%,0.09%,-3.82%,-0.97%
CN1C/C=C/CCOc2cccc(c2)-c2ccnc(n2)Nc2cccc(c2)C1,5.51%,0.11%,0.3%,-10.7%,-9.98%
O=c1cc(N2CCOCC2)oc2c(-c3cccc4c3sc3ccccc34)cccc12,1.01%,-0.44%,0.05%,8.27%,36.8% (active)
